Data on 7 compounds can be found in PubChem BioAssay (Tox21).

A number with no mark means an inactive call. Inconclusive results are not listed. Activity calls are given as the source filed them. Unless noted, the call rests on the fitted dose curve; in most records, active means well fitted curve in the direction sought with a large enough effect in the repeat runs; inconclusive means weak or mixed curves; inactive means no such curve, though single readings can be large; an effect the other way counts as inactive or inconclusive.

Assay [1] is described as follows: qHTS assay to identify small molecule agonists of the androgen receptor (AR) signaling pathway in the presence of an antagonist - cell viability counter screen (AID 1259379). Further: nearly all actives have a fitted effect of over 25% in size. Further: potency means the concentration at half of the fitted maximal effect. On activity change, negative = cytotoxicity: series mostly up to about 92 µM. In a few lines: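 MDA-kb2 human breast carcinoma cells (stable MMTV-luciferase, AR/GR responsive) were seeded 3,000 cells/well, pre-incubated 5 hr at 37C without CO2, then given 3.0uM nilutamide and compounds at 15 concentrations for 16 hr. Viability was read by CellTiter-Fluor fluorescence.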

Assay [2] in a line: qHTS assay to identify small molecule agonists of the estrogen receptor beta (ER-beta) signaling pathway - cell viability counter screen (AID 1259380). Further: nearly all actives have a fitted effect of over 30% in size. In a few lines:
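ER-beta-UAS-bla HEK293T cells in medium with 2% charcoal-stripped FBS were preincubated 6 hr at 37C, dosed with compound in DMSO for 16 hr, then after the bla read, CellTiter-Glo was added for 30 min at room temperature; luminescence recorded.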

Assay [3] concerns the target Androgen receptor (Homo sapiens) (UniProt P10275). Put plainly: qHTS assay to identify small molecule agonists of the androgen receptor (AR) signaling pathway in the presence of an antagonist (AID 1259381; calls by dose curve; further: nearly all actives have a fitted effect of over 15% in size; further: potency means the concentration at half of the fitted maximal effect). Summed up: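 MDA-kb2 human breast carcinoma cells carrying an MMTV-luciferase reporter (AR- and GR-responsive) were treated with compounds at 15 concentrations plus 3.0uM final nilutamide for 16hr at 37C without CO2; luminescence was read after ONE-Glo addition.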

Assay [4] is described as follows: qHTS assay to identify small molecule antagonists of the estrogen receptor beta (ER-beta) signaling pathway - cell viability counter screen (AID 1259382).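 Further: HEK293T cells carrying ER-beta-UAS-bla reporter stimulated with estradiol; series mostly up to about 92 µM; nearly all actives have a fitted effect of over 55% in size.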 Summed up:
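ER-beta-UAS-bla HEK293T cells (2,000/well, 2% charcoal-stripped FBS) were pre-incubated 6 hr at 37C, then given compound plus 1nM final 17-beta-estradiol for 16 hr. Viability was read in the same wells by CellTiter-Glo luminescence after 30 min at room temperature.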

Assay [5] has as its target Estrogen receptor (Homo sapiens) (UniProt P03372). Put plainly: qHTS assay to identify small molecule agonists of the estrogen receptor alpha (ER-alpha) signaling pathway in the presence of an antagonist (AID 1259383; calls by dose curve; further: top concentration of the series differs between compounds; nearly all actives have a fitted effect of over 15% in size). In a few lines:
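VM7Luc4E2 cells (endogenous full-length ER-alpha, 4×ERE-luciferase) were precultured 5 days in phenol red-free medium with 10% charcoal-stripped FBS, given 10.0nM ICI-182,780 (final), then treated with compounds at 15 concentrations for 22hr at 37C; luminescence read with ONE-Glo.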

Assay [6] is described as follows: qHTS assay to identify small molecule agonists or antagonists of the thyroid stimulating hormone receptor (TSHR) signaling pathway - wild type cell line counter screen (AID 1259384; calls by dose curve). Summed up:
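Wild-type HEK293 cells were plated 18 h at 37 C/5% CO2, pin-dosed with compound plus Ro20-1724 medium, held 30 min at room temperature, then given cAMP-d2 and anti-cAMP-cryptate; fluorescence was read after 1 h. Fifteen concentrations, triplicate.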

The target of assay [7] is Thyrotropin receptor (Homo sapiens) (UniProt P16473). In words: qHTS assay to identify small molecule antagonists of the thyroid stimulating hormone receptor (TSHR) signaling pathway (AID 1259385; calls by dose curve; further: nearly all actives have a fitted effect of over 20% in size). Summed up: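 TSHR-HEK293 cells were plated and held 18 h at 37C/5% CO2, then given compound plus Ro20-1724 and stimulated with TSH at 1.5 ng/mL final. After 30 min at room temperature, cAMP was detected with cAMP-d2/anti-cAMP-cryptate (1 h) by fluorescence.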

Assay [8] is described as follows: qHTS assay to identify small molecule agonists of the estrogen receptor alpha (ER-alpha) signaling pathway in the presence of an antagonist - cell viability counter screen (AID 1259386).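 Further: cells exposed to compounds for 22 h at 37 °C before the viability read; nearly all actives have a fitted effect of over 30% in size.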 Further: potency means the concentration at half of the fitted maximal effect. On activity change, negative = cytotoxicity: series mostly up to about 92 µM. Summed up:
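VM7Luc4E2 cells (endogenous full-length ER-alpha, 4×ERE-luciferase) were held 5 days in phenol red-free medium with 10% charcoal-stripped FBS, plated, then given 10.0nM ICI-182,780 and compounds at 15 concentrations for 22hr at 37C; viability read by CellTiter-Fluor fluorescence.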

The nature of assay [9]: qHTS assay to identify small molecule antagonists of the progesterone receptor (PR) signaling pathway - cell viability counter screen (AID 1346798). Further: series mostly up to about 92 µM; nearly all actives have a fitted effect of over 50% in size. In a few lines:
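PR-UAS-bla HEK293T cells in medium with 2% charcoal-stripped FBS were treated with compounds plus R5020 for 16 hr at 37C. Cell viability was then read by CellTiter-Glo luminescence after 30 min at room temperature in the same wells.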

The nature of assay [10]: qHTS assay to identify small molecule antagonists of the TGF-beta/Smad signaling pathway - cell viability counter screen (AID 1346824). Further: nearly all actives have a fitted effect of over 50% in size. In a few lines:
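SBE-bla HEK 293T cells were plated overnight at 37 C, then given compounds in DMSO plus TGF-beta1 (added as 0.25 ng/mL solution) for 5 hr. After the bla read, CellTiter-Glo was added to the same wells and luminescence read after 30 min at room temperature.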

The nature of assay [11]: qHTS assay to identify small molecule agonists of the TGF-beta/Smad signaling pathway - cell viability counter screen (AID 1346829). Further: top concentration of the series differs between compounds; nearly all actives have a fitted effect of over 45% in size. Summed up:
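Tox21 qHTS format: SBE-bla HEK 293T cells treated with DMSO-dissolved compounds for 5 hr; CellTiter-Glo luminescence after 30 min at room temperature.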

Assay [12] can be described thus: qHTS assay to identify small molecule agonists of the TGF-beta/Smad signaling pathway (AID 1346859; active means well fitted activation curve with a large enough effect in the signal ratio in the repeat runs, not every such curve was filed as active; the % refers to the signal ratio; further: series mostly up to about 77 µM). In a few lines: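 HEK 293T cells stably carrying a beta-lactamase reporter driven by the Smad binding element were seeded overnight, exposed to DMSO-dissolved compounds for 5 hr at 37 C, 5% CO2, then loaded with FRET substrate for 2 hr at room temperature.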
For assay [13], the target named is Thyrotropin-releasing hormone receptor (Homo sapiens) (UniProt P34981). Put plainly: qHTS assay to identify small molecule antagonists of the thyrotropin-releasing hormone receptor (TRHR) signaling pathway (AID 1346877; active means well fitted inhibition curve with a large enough effect in the repeat runs, not every such curve was filed as active; further: series mostly up to about 51 µM). Summed up:
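TRHR-expressing HEK293 cells were seeded, cultured 18 h at 37 °C, then loaded with calcium dye for 2 h. Compounds were pre-incubated 5 min at room temperature before 1 nM TRH (final) was added, and kinetic fluorescence was recorded for 3 min.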

The target is the same in assay [14]. Put plainly: qHTS assay to identify small molecule agonists of the thyrotropin-releasing hormone receptor (TRHR) signaling pathway (AID 1346891; calls by dose curve; further: series mostly up to about 58 µM). In a few lines: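 TRHR-expressing HEK293 cells were plated 18 h at 37 °C/5% CO2, loaded with calcium dye 2 h at 37 °C, then given compound in DMSO; fluorescence was read kinetically for 3 min at 1 s intervals.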
Assay [15] in a line: Human pregnane X receptor (PXR) small molecule agonists, qHTS cell viability counter screen (AID 1346977). Further: nearly all actives have a fitted effect of over 50% in size. In a few lines: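 PXR-Luc HepG2 cells in medium with 5% charcoal-stripped FBS were pre-incubated 5hr, then exposed to compounds for 24hr at 37C. Viability was read in the same wells by CellTiter-Fluor fluorescence, reagent added after 23hr with a 1hr incubation.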
Assay [16] can be described thus: Caspase-3/7 induction in HepG2 cells by small molecules, qHTS assay (AID 1346978). Further: nearly all actives have a fitted effect of over 15% in size. Summed up:
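Wild-type HepG2 cells (2,000/well) were settled 5 h at 37 C, 5% CO2, then exposed to compounds in DMSO for 17 h. Caspase-3/7 activity was read by luminescence 30 min after adding Caspase-Glo 3/7 reagent at room temperature.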

The nature of assay [17]: Caspase-3/7 induction in CHO-K1 cells by small molecules, qHTS cell viability counter screen (AID 1346979). Further: nearly all actives have a fitted effect of over 35% in size. Further: potency means the concentration at half of the fitted maximal effect. In a few lines:
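Wild-type CHO-K1 cells were seeded at 1,500 per well, rested 5hr at 37 C, then exposed to compounds in DMSO. After 16hr, CellTiter-Fluor reagent was added and fluorescence read 1hr later as the viability measure.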

Assay [18] addresses Progesterone receptor (Homo sapiens) (UniProt P06401). In words: qHTS assay to identify small molecule agonists of the progesterone receptor (PR) signaling pathway (AID 1346784; calls by dose curve; further: nearly all actives have a fitted effect of over 30% in size). In a few lines: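 PR-UAS-bla HEK 293T cells carrying a UAS-driven beta-lactamase reporter were seeded in medium with 2% charcoal-stripped FBS, preincubated 6 hr at 37C, then exposed to compounds in DMSO for 16 hr; agonism was read by LiveBLAzer B/G FRET fluorescence.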

The target is the same in assay [19]. Put plainly: qHTS assay to identify small molecule antagonists of the progesterone receptor (PR) signaling pathway (AID 1346795; active means well fitted inhibition curve with a large enough effect in the signal ratio in the repeat runs, not every such curve was filed as active; the % refers to the signal ratio). In a few lines: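 PR-UAS-bla HEK293T cells carrying a UAS-driven beta-lactamase reporter were plated in medium with 2% charcoal-stripped FBS and rested 6 hr at 37C. Compounds were added with 1 nM R5020 (final) for 16 hr, then FRET substrate loaded 2 hr at room temperature.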

A short description of assay [20]: qHTS assay to identify small molecule agonists of the progesterone receptor (PR) signaling pathway - cell viability counter screen (AID 1346799; calls by dose curve; further: nearly all actives have a fitted effect of over 45% in size). In a few lines:
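PR-UAS-bla HEK293T cells, 3,000 per well in medium with 2% charcoal-stripped FBS, were preincubated 6 hr at 37C, then exposed to compounds for 16 hr; viability was read as CellTiter-Glo luminescence after 30 min at room temperature.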
On the % scale 0 is the no-effect control and ±100 the full control effect.

Sequence of Progesterone receptor (Homo sapiens) (P06401 whole entry, looked up): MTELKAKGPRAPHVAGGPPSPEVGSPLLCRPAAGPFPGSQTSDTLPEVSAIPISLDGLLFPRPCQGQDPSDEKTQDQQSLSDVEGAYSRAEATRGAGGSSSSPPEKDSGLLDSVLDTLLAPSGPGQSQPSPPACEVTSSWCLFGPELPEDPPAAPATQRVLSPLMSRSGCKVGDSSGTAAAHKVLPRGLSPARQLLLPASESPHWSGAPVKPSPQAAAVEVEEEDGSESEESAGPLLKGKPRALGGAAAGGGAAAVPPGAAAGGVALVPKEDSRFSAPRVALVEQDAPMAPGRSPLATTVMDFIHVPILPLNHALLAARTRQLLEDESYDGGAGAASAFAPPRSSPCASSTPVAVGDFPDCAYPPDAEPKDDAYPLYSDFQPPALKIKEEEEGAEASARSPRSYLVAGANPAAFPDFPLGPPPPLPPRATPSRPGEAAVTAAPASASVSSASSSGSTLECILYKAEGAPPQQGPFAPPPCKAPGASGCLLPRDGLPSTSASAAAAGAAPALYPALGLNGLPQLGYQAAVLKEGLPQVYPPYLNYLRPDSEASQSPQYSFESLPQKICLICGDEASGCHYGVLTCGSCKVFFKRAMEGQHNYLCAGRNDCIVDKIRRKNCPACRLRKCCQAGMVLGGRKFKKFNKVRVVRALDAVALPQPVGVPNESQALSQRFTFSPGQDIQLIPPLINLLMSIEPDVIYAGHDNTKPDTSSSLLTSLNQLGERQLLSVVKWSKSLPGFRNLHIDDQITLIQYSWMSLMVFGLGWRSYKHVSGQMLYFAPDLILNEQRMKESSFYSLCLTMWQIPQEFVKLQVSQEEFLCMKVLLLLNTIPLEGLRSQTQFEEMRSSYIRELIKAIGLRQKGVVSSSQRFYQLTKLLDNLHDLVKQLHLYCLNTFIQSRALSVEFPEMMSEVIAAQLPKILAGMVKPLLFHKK
Sequence of Thyrotropin-releasing hormone receptor (Homo sapiens) (P34981 whole entry, looked up): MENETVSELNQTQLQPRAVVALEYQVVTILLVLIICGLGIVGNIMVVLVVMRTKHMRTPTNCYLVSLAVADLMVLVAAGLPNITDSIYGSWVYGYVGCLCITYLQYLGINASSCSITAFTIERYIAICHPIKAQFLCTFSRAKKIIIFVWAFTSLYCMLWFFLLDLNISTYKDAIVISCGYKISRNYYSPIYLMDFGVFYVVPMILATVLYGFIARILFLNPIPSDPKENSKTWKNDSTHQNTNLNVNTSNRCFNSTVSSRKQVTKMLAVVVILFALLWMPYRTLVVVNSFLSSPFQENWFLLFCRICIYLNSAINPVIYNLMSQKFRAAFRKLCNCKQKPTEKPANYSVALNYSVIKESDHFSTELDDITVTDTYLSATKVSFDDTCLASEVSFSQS
Sequence of Estrogen receptor (Homo sapiens) (P03372 whole entry, looked up): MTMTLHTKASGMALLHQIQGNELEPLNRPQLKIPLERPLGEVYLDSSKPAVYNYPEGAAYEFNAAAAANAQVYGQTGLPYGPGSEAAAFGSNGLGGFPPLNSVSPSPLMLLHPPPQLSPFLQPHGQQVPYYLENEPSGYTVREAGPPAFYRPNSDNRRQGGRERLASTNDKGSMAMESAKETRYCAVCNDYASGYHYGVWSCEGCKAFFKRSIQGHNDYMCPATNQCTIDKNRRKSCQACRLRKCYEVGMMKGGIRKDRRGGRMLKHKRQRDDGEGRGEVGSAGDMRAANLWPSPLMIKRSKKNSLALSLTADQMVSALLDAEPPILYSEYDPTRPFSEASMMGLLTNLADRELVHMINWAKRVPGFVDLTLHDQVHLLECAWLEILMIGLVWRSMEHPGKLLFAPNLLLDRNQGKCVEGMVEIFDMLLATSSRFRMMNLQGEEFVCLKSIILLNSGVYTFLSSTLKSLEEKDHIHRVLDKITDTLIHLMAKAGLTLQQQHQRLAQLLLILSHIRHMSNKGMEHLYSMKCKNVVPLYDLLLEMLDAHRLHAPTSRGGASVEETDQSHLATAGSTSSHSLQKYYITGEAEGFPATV
Sequence of Thyrotropin receptor (Homo sapiens) (P16473 whole entry, looked up): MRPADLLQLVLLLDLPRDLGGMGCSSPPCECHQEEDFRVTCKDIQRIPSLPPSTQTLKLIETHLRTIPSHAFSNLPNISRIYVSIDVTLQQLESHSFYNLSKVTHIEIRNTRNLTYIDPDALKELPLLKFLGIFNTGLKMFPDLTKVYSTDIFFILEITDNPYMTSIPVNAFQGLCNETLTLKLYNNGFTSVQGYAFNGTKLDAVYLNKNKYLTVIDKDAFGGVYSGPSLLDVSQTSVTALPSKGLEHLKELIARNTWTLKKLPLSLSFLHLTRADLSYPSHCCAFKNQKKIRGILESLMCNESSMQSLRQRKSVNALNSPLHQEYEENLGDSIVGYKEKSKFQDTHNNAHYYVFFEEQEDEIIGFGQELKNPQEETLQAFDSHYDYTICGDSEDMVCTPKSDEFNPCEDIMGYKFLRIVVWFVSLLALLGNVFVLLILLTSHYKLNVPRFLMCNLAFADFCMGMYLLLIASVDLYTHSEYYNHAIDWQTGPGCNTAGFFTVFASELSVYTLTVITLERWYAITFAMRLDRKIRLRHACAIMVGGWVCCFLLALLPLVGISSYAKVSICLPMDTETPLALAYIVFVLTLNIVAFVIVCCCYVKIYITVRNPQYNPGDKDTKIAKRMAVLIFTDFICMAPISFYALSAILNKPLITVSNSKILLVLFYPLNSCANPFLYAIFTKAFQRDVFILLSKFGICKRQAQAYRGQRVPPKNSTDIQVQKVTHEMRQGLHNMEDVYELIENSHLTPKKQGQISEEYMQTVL
Sequence of Androgen receptor (Homo sapiens) (P10275 whole entry, looked up): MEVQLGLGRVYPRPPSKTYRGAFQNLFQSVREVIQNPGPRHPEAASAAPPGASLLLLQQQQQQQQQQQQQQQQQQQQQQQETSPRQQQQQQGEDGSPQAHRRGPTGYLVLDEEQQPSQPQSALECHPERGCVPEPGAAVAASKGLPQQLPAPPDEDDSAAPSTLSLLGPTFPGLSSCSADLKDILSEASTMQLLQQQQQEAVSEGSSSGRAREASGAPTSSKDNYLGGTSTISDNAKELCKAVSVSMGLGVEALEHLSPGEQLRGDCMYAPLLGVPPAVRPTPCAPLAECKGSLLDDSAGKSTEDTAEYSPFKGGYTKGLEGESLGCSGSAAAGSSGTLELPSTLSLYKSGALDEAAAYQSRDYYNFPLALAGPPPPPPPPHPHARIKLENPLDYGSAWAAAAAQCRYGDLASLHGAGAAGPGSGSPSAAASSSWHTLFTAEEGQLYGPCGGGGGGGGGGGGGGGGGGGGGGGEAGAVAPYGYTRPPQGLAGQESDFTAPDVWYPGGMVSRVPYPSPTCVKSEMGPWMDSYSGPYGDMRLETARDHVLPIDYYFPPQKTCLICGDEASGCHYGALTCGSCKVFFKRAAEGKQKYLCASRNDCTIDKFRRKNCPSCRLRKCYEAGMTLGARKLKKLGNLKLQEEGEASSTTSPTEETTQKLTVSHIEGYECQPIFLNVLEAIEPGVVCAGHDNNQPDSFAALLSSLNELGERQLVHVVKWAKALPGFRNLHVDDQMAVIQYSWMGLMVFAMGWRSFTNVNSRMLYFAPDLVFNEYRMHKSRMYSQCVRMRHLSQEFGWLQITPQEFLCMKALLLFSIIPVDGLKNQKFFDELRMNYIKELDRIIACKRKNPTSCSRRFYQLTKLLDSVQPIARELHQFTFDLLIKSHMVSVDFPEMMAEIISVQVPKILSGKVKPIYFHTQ

Regarding `C=CC(=O)OCCOC1C2CCC1C1CC=CC12` (stereo not given), the activity change, negative = cytotoxicity in [1] was -6.73% [at 19 µM]; in assay [2], -0.168% [at 19 µM]; in assay [4], 2.85% [at 19 µM]; in assay [8] it was 0.411% [at 19 µM]; in assay [9], 13.6% [at 18.9 µM]; in [11] it was 7.46% [at 15.8 µM]. Besides, the activity change, negative = cytotoxicity in [15] was 5.4% [at 19 µM]; in [17], 4.17% [at 19 µM]. The activation in assay [3] was 0.68% [at 19 µM]; in assay [5] it was 0.428% [at 19 µM]; in [12], -4.69% [at 15.8 µM]; in assay [14] it was -0.0878% [at 11.8 µM]. In addition, the cAMP activity change in assay [6] was -2.01% [at 18.9 µM, hits give high values]. The activity change, negative = inhibition in assay [7] was 6.1% [at 19 µM]. The viability change, negative = cytotoxic in assay [10] is -7.56% [at 15.8 µM]. The activity, negative = inhibition in [13] was 0.809% [at 10.5 µM]. The caspase activation in [16] was 2.88% [at 19 µM].

For the compound `O=C1OCc2ccccc21`, the Potency entry in assay [1], in assay [2], in assay [3], in assay [4], in assay [5] and in [6] was “inactive” in each case. In addition, the Potency result in [7], in [8], in assay [19], in assay [9], in assay [20] and in assay [10] was “inactive” in each case. Further, the Potency entry in assay [11], in assay [13], in assay [14], in assay [15], in assay [16] and in assay [17] was “inactive” in each case. For the same compound, the result in [18] and in assay [12] was inactive.

`CCOC(=O)OC(=O)OCC`: the Potency result in [1], in [2], in assay [3], in assay [4], in [5] and in assay [6] was “inactive” in each case. In addition, the Potency entry in assay [7], in assay [8], in [9], in assay [10], in assay [11] and in [13] was “inactive” in each case. In addition, the Potency result in assay [14], in assay [15], in assay [16] and in [17] was “inactive” throughout. Also, the compound was called inactive in assay [18] and in assay [12].

In the case of `Clc1cccc(Cl)n1`, the Potency result in assay [1], in assay [2], in assay [3], in [4], in [5] and in assay [8] was “inactive” each time. Further, the Potency result in [9], in assay [10], in assay [11], in [15] and in [16] was “inactive” each time. Also, the outcome in [18] and in assay [12] was inactive.

Consider `Cc1ccc(N=Nc2c(O)ccc3ccccc23)c(C)c1`, for which the Potency in [1] is 13.3 µM (active); in [3], 0.335 µM (active); in assay [8] it was 7.5 µM (active); in assay [17], 7.5 µM (active). Also, the Potency result in assay [2], in assay [4], in [5], in assay [6], in [7] and in assay [9] was “inactive” each time. The Potency result in assay [20], in assay [10], in assay [11], in assay [13], in [14] and in assay [16] was “inactive” in each case. Further, the call in assay [18] and in [12] was inactive.

For `CCOC=C(C(=O)OCC)C(=O)OCC`, the Potency entry in assay [1], in assay [2], in [3], in assay [4], in [5] and in assay [6] was “inactive” in each case. The Potency result in assay [7], in assay [8], in [9], in assay [20], in [10] and in assay [11] was “inactive” throughout. The Potency result in assay [13], in [14], in assay [15], in [16] and in assay [17] was “inactive” in each case. The compound was classed as inactive in assay [18] and in [12].

Consider `CC(C)(C)c1cc(CCC(=O)OCCSCCOC(=O)CCc2cc(C(C)(C)C)c(O)c(C(C)(C)C)c2)cc(C(C)(C)C)c1O`, for which the Potency result in assay [1], in [2], in assay [3], in [4], in [5] and in assay [6] was “inactive” throughout. The Potency entry in [7], in assay [8], in [19], in [9], in [20] and in [10] was “inactive” throughout. Besides, the Potency result in assay [11], in assay [13], in assay [14], in [15], in assay [16] and in [17] was “inactive” each time. For the same compound, the result in [18] and in assay [12] was inactive.
